From PubChem BioAssay (Tox21)
A number with no mark means an inactive call. Results filed as inconclusive are left out. Where a call stands in place of a potency, no number is given. Active and inactive are the calls of the source. Unless noted, calls follow the shape of the dose curve; as a rule, active = well fitted curve in the direction sought with a large enough effect in the repeat runs; inconclusive = weak or mixed curves; inactive = no such curve, though single readings can be large; an effect the other way counts as inactive or inconclusive.

What was measured:
[1] = qHTS assay to identify small molecule agonists of the estrogen receptor alpha (ER-alpha) signaling pathway in the presence of an antagonist - cell viability counter screen (AID 1259386);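 also: cells exposed to compounds for 22 h at 37 °C before the viability read; nearly all actives have a fitted effect of over 30% in size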; also: potency is read from the fitted curve at half-maximal effect
Outline: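 Steps: 5-day stripped-FBS culture; seed and incubate 24hr; add ICI-182,780 (10.0nM final); pin 15-point compound titration; incubate 22hr at 37C; add CellTiter-Fluor at 21hr; read fluorescence.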

[2] = molecular target: Progesterone receptor (Homo sapiens) (UniProt P06401); assay: qHTS assay to identify small molecule agonists of the progesterone receptor (PR) signaling pathway (AID 1346784; calls by dose curve; also: nearly all actives have a fitted effect of over 30% in size)
Progesterone receptor (Homo sapiens), sequence (P06401 whole entry, looked up): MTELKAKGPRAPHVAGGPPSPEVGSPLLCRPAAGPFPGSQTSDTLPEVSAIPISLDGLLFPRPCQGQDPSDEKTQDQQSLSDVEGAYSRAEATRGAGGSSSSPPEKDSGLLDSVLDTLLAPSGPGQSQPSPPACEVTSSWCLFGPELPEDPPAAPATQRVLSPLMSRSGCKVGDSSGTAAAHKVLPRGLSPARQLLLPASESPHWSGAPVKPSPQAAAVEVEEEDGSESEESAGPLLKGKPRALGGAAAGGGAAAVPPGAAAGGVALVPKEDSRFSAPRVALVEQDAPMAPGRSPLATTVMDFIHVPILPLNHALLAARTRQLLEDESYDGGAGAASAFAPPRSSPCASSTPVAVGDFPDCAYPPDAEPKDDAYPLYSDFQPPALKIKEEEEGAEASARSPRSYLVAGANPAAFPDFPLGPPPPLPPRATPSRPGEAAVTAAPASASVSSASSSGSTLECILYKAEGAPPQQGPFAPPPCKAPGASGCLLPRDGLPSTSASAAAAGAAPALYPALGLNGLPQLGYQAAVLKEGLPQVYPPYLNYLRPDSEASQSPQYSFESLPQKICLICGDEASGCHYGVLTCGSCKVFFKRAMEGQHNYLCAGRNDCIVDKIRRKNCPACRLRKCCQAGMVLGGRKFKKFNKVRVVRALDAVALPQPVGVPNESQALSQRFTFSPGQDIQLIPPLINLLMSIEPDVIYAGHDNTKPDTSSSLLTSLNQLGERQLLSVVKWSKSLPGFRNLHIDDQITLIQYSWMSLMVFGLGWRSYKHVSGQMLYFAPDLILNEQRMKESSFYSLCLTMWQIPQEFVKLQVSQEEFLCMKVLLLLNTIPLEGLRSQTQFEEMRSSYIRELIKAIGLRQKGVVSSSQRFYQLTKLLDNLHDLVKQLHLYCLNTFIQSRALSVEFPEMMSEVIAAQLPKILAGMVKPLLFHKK
Outline: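 Compounds were tested for PR agonism in HEK 293T cells bearing a beta-lactamase gene under UAS control. Treatment lasted 16 hr at 37C; signal came from fluorescence of a FRET substrate.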

[3] = qHTS assay to identify small molecule antagonists of the progesterone receptor (PR) signaling pathway - cell viability counter screen (AID 1346798); also: series mostly up to about 92 µM; nearly all actives have a fitted effect of over 50% in size
Outline: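 Following a 4 hr attachment, PR-UAS-bla HEK293T cells in charcoal-stripped FBS medium were exposed to compounds with R5020 for 16 hr; CellTiter-Glo was added and luminescence read after 30 min at room temperature.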

[4] = qHTS assay to identify small molecule agonists of the progesterone receptor (PR) signaling pathway - cell viability counter screen (AID 1346799; calls by dose curve; also: nearly all actives have a fitted effect of over 45% in size)
Outline: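 Here, 3,000 PR-UAS-bla HEK293T cells per well were treated with compounds for 16 hr after a 6 hr preincubation at 37C and 5% CO2; cell viability is the CellTiter-Glo luminescence signal.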

[5] = qHTS assay to identify small molecule antagonists of the TGF-beta/Smad signaling pathway - cell viability counter screen (AID 1346824); also: nearly all actives have a fitted effect of over 50% in size
Outline: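 Cytotoxicity counter-screen run in the same wells as the beta-lactamase Smad reporter read: CellTiter-Glo luminescence after 30 min at room temperature. HEK 293T SBE-bla cells had 5 hr compound exposure at 37 C with TGF-beta1 (0.25 ng/mL stock).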

[6] = qHTS assay to identify small molecule agonists of the TGF-beta/Smad signaling pathway - cell viability counter screen (AID 1346829); also: top concentration of the series differs between compounds; nearly all actives have a fitted effect of over 45% in size
Outline: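 Here the cytotoxicity of library compounds is measured in SBE-bla HEK 293T cells treated for 5 hr, using CellTiter-Glo added to wells already read for the beta-lactamase reporter.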

[7] = qHTS assay to identify small molecule agonists of the TGF-beta/Smad signaling pathway (AID 1346859; active = well fitted activation curve with a large enough effect in the signal ratio in the repeat runs, not every such curve was filed as active; the % refers to the signal ratio; also: series mostly up to about 77 µM)
Outline: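 Each well held 4,000 SBE-bla HEK 293T cells incubated overnight before compound addition; 5 hr later the cleavable FRET substrate went on for 2 hr at room temperature, and fluorescence was read at two emissions.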

[8] = molecular target: Thyrotropin-releasing hormone receptor (Homo sapiens) (UniProt P34981); assay: qHTS assay to identify small molecule antagonists of the thyrotropin-releasing hormone receptor (TRHR) signaling pathway (AID 1346877; active = well fitted inhibition curve with a large enough effect in the repeat runs, not every such curve was filed as active; also: series mostly up to about 51 µM)
Thyrotropin-releasing hormone receptor (Homo sapiens), sequence (P34981 whole entry, looked up): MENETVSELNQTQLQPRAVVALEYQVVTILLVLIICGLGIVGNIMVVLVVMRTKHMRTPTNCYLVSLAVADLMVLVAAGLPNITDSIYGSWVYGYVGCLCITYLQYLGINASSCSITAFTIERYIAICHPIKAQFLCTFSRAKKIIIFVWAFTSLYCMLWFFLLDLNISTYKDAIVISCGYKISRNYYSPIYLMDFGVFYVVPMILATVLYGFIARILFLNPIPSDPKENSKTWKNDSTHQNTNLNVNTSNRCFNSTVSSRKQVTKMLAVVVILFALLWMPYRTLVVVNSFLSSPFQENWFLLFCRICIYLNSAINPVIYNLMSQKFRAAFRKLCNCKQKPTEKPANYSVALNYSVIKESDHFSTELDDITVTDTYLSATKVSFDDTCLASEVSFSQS
Outline: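 Human TRHR in HEK293 cells; inhibition of the intracellular calcium rise triggered by 1 nM TRH was followed by fluorescence over 3 min. Compounds were run at 15 concentrations, three replicates each.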

[9] = molecular target: Thyrotropin-releasing hormone receptor (Homo sapiens) (UniProt P34981); assay: qHTS assay to identify small molecule agonists of the thyrotropin-releasing hormone receptor (TRHR) signaling pathway (AID 1346891; calls by dose curve; also: series mostly up to about 58 µM)
Outline: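 Screening of agonists relied on calcium signalling in HEK293 cells expressing human TRHR: dye loading 2 h at 37 °C preceded compound addition and a 3-min fluorescence time course.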

[10] = Human pregnane X receptor (PXR) small molecule agonists, qHTS cell viability counter screen (AID 1346977); also: nearly all actives have a fitted effect of over 50% in size; also: potency is read from the fitted curve at half-maximal effect
Outline: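 Tox21 qHTS format; PXR-Luc HepG2, 2,000/well, charcoal-stripped FBS 5%. Cpd exposure 24hr. Read: CellTiter-Fluor fluorescence, multiplexed with luciferase.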

[11] = Caspase-3/7 induction in HepG2 cells by small molecules, qHTS assay (AID 1346978); also: nearly all actives have a fitted effect of over 15% in size; also: potency is read from the fitted curve at half-maximal effect
Outline: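 Caspase-3/7 induction was measured by Caspase-Glo 3/7 luminescence (30 min, room temperature) after a 17 hr compound exposure of wild-type HepG2 cells seeded at 2,000 per well and pre-incubated 5 hr.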

[12] = Caspase-3/7 induction in CHO-K1 cells by small molecules, qHTS assay (AID 1346980); also: nearly all actives have a fitted effect of over 15% in size; also: potency is read from the fitted curve at half-maximal effect
Outline: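 Luminescent Caspase-Glo 3/7 read (30min, room temperature) quantified apoptosis induction. Cells were wild-type CHO-K1, treated with compound for 17hr at 37 C and 5% CO2.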

[13] = Caspase-3/7 induction in HepG2 cells by small molecules, qHTS cell viability counter screen (AID 1346981); also: nearly all actives have a fitted effect of over 30% in size; also: potency is read from the fitted curve at half-maximal effect
Outline: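 The parent HepG2 line is plated at 2,000 cells per well and rested 5 hr before compound pinning from DMSO stocks. Following a 16-hr treatment at 37 C, a fluorogenic live-cell substrate (CellTiter-Fluor) reports viability after 1 hr.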

[14] = molecular target: Nuclear receptor subfamily 1 group I member 2 (Homo sapiens) (UniProt O75469); assay: Human pregnane X receptor (PXR) small molecule agonists, qHTS assay (AID 1346982); also: nearly all actives have a fitted effect of over 35% in size; also: potency is read from the fitted curve at half-maximal effect
Nuclear receptor subfamily 1 group I member 2 (Homo sapiens), sequence (O75469 whole entry, looked up): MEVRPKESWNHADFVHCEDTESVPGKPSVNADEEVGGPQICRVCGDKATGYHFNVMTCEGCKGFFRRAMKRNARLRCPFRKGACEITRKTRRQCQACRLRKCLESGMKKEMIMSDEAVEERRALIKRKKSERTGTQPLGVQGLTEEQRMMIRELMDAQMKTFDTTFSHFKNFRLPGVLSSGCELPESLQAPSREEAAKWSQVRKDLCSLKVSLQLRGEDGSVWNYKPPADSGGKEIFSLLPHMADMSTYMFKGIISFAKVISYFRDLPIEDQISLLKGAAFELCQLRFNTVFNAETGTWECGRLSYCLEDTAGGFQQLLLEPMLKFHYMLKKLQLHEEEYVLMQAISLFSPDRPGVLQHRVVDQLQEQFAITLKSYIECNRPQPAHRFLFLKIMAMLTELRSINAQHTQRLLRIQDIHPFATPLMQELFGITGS
Outline: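 After plating in 5% charcoal-stripped FBS and a 5 hr rest, PXR-Luc HepG2 cells received compounds in DMSO. Following 24 hr at 37 C, ONE-Glo was added and light output read.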

[15] = molecular target: Acetylcholinesterase (Homo sapiens) (UniProt P22303); assay: Acetylcholinesterase (AChE) small molecule antagonists: colormetric cell-based qHTS assay (AID 1347395; calls by dose curve; also: nearly all actives have a fitted effect of over 30% in size; also: potency is read from the fitted curve at half-maximal effect)
Acetylcholinesterase (Homo sapiens), sequence (P22303 whole entry, looked up): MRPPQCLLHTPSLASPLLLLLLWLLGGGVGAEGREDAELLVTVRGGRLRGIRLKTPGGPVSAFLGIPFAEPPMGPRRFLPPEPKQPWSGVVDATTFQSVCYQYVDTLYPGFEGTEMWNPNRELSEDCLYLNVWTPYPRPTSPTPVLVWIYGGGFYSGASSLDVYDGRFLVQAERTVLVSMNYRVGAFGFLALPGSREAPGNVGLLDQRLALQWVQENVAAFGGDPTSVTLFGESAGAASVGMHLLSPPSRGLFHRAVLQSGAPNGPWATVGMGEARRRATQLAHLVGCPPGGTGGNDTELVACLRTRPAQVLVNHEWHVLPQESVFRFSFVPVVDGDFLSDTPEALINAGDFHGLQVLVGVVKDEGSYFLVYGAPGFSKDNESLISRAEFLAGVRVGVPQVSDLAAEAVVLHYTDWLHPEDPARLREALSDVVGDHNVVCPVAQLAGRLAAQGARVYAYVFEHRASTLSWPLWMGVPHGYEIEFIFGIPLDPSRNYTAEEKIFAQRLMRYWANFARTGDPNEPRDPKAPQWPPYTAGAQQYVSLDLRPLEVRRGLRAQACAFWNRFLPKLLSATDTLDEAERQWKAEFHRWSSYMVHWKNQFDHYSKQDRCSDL
Outline: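 AChE inhibition read colorimetrically via DTNB–thiocholine in SH-SY5Y cells. Compound 30 min, substrate 90 min, both 37 C.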

[16] = molecular target: Progesterone receptor (Homo sapiens) (UniProt P06401); assay: qHTS assay to identify small molecule antagonists of the progesterone receptor (PR) signaling pathway (AID 1346795; active = well fitted inhibition curve with a large enough effect in the signal ratio in the repeat runs, not every such curve was filed as active; the % refers to the signal ratio; also: potency is read from the fitted curve at half-maximal effect)
Outline: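 In HEK293T cells bearing the PR-UAS-bla reporter, compound effects on promegestone-driven (1 nM) beta-lactamase expression are assessed after 16 hr using a fluorescent FRET substrate incubated 2 hr at room temperature.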

[17] = Caspase-3/7 induction in CHO-K1 cells by small molecules, qHTS cell viability counter screen (AID 1346979); also: nearly all actives have a fitted effect of over 35% in size; also: potency is read from the fitted curve at half-maximal effect
Outline: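 CellTiter-Fluor viability check, qHTS format: wild-type CHO-K1, 16hr compound treatment, 1hr reagent incubation, fluorescence read.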

SMILES | Potency [1] | Potency [2] | Potency [3] | Potency [4] | Potency [5] | outcome [6] | outcome [7] | outcome [8] | outcome [9] | Potency [10] | Potency [11] | Potency [12] | Potency [13] | Potency [14] | Potency [15] | Potency [16] | Potency [17]
CCSC(=O)N(CC)C1CCCCC1 | inactive | inactive | inactive | inactive | inactive | inactive | inactive | inactive | inactive | inactive | inactive | inactive | inactive | inactive | inactive | – | –
C#CCN1C(=O)COc2cc(F)c(N3C(=O)C4=C(CCCC4)C3=O)cc21 | inactive | inactive | – | – | – | inactive | inactive | – | inactive | inactive | inactive | inactive | inactive | – | inactive | inactive | –
CCCSP(=O)(OCC)Oc1ccc(Br)cc1Cl (stereo unspecified) | inactive | inactive | – | – | – | inactive | inactive | inactive | inactive | – | inactive | inactive | inactive | 29.7 µM (active) | 6.88 µM (active) | 11.8 µM (active) | inactive
CS(=O)(=O)c1cc(C(F)(F)F)ccc1C(=O)c1cnoc1C1CC1 | inactive | inactive | – | – | inactive | inactive | inactive | – | – | – | inactive | inactive | inactive | – | inactive | inactive | –
CCC#N | inactive | inactive | inactive | inactive | – | inactive | inactive | inactive | – | inactive | inactive | inactive | inactive | inactive | inactive | – | –
COP(=S)(OC)Oc1ccc(S(N)(=O)=O)cc1 | inactive | inactive | inactive | inactive | inactive | inactive | inactive | – | inactive | – | inactive | inactive | inactive | – | inactive | – | inactive
CCCCOC(=O)c1ccccc1C(=O)O | inactive | inactive | – | – | inactive | inactive | inactive | – | – | – | inactive | inactive | inactive | inactive | inactive | inactive | –
CC(C)NCC(O)c1ccc(N)c(C#N)c1 (stereo unspecified) | inactive | inactive | – | inactive | inactive | inactive | inactive | – | – | inactive | inactive | inactive | inactive | – | inactive | – | inactive
CCC1(c2ccccc2)C(=O)N=C(O)NC1=O (stereo unspecified) | inactive | – | – | – | inactive | inactive | inactive | inactive | – | – | inactive | inactive | inactive | – | inactive | inactive | inactive
N#Cc1ccncc1 | inactive | inactive | inactive | inactive | – | inactive | inactive | – | – | inactive | inactive | inactive | inactive | inactive | inactive | – | inactive
CCOP(=S)(OCC)Oc1cc(-c2ccccc2)on1 | inactive | inactive | inactive | – | – | inactive | inactive | inactive | – | – | inactive | inactive | inactive | 24.3 µM (active) | 63.3 µM (active) | – | inactive
CC(C=O)Cc1ccc2c(c1)OCO2 (stereo unspecified) | inactive | inactive | inactive | – | inactive | inactive | inactive | – | – | inactive | inactive | inactive | inactive | – | inactive | – | inactive
O=c1oc2ccccc2c(O)c1C1CCCc2ccccc21 (stereo unspecified) | inactive | inactive | inactive | – | inactive | inactive | inactive | inactive | inactive | inactive | inactive | inactive | inactive | – | inactive | – | inactive
COc1cccc2c1cc([N+](=O)[O-])c1c(C(=O)O)cc3c(c12)OCO3 | 61.1 µM (active) | inactive | inactive | – | – | inactive | – | inactive | inactive | 12.2 µM (active) | 9.69 µM (active) | 9.69 µM (active) | 27.3 µM (active) | – | inactive | – | 21.7 µM (active)
C[N+](C)=CCl | inactive | inactive | – | inactive | inactive | inactive | inactive | – | inactive | inactive | inactive | inactive | inactive | inactive | inactive | – | inactive
